Laboratory results taken from PubChem BioAssay AID1310 (The Scripps Research Institute Molecular Screening Center, 2008).
This is one part of the list. Unmarked numbers belong to inactive results. The source made the active and inactive calls.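 The calls were made as follows: active = inhibition above the mean of solvent-only control wells plus 3 SD, set per campaign (cut at about 25% in these data); inactive = the rest.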

assay: blockers of IL-6 STAT3 transcription – U3A cells, luciferase, luminescence, triplicate, counter-screen for STAT1 inhibitor project (AID 1310); details: IL-6 STAT3 luciferase reporter, at 5.7 µM, hits give high values, cells lacking STAT1;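 also: 0% = IL-6 plus DMSO and 100% = IL-6 plus nifuroxazide control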

Row | SMILES | inhibition
1 | O=C(CCl)N(Cc1cccc([N+](=O)[O-])c1)c1cccc(Cl)c1 | 47% (active)
2 | CCOC(=O)N1CCN(C(=O)C2CCN(c3ncnc4c3sc3cccc(F)c34)CC2)CC1 | 4.65%
3 | Cc1ccc(C2=Nc3c(ccc4ccccc34)C(c3ccncc3)=NN2)cc1 | -38.9%
4 | COC(=O)C1=CN(Cc2ccc(OC)c(OC)c2)C=C(C(=O)OC)C1c1cccs1 | -3.35%
5 | COc1ccc(C(=O)Nc2ccccc2C(=O)N/N=C/c2ccccc2OC)cc1 | -7.2%
6 | NS(=O)(=O)c1cccc(NC(=O)CSc2nc3ccccc3n2-c2ccccc2)c1 | -2.95%
7 | COc1ccc(C2CC(c3cccs3)=NN2c2nc(C)c(C(C)=O)s2)cc1OC (stereo not given) | 13.4%
8 | CCOC(=O)N1CCN(C(=O)CSc2nnc(-c3c[nH]c4ccccc34)n2CCOC)CC1 | -4.2%
9 | CCOC(=O)C(=CNc1cccc(C)n1)C(=O)OCC | 9.3%
10 | C[C@@H]1C[C@@H]2O[C@H]2/C=C\C=C\C(=O)Cc2c(Cl)c(O)cc(O)c2C(=O)O1 | 70% (active)
